Results filed as inconclusive are left out. Unmarked numbers belong to inactive results. Calls follow the shape of the dose curve; as a rule, active = well fitted cell-killing curve with a large enough effect; inconclusive = small, poorly fitted or top-dose-only effect, or effect the other way; inactive = flat fitted curve, though single readings scatter.
Test system: Es-2
Test: Primary qHTS to identify gynecologic anti-cancer compounds using libraries of approved drugs and bioactive compounds (AID 1345084); also: nearly all actives have a fitted effect of over 55% in size
Conditions: Gynecologic cancer cell panel viability, ATPlite luminescence, 48 h; series mostly up to 57.5 µM; activity change, negative = cytotoxicity: at the top concentration
Summary of the method: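 Cytotoxicity screen measuring ATP content by luciferase luminescence. Each compound is applied at five concentrations for 48 h at 37 C with 5% CO2.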
% is scaled to controls: 0 for no effect and ±100 for the full control effect.

Structure (SMILES)	activity change, negative = cytotoxicity
Nc1ccc(-n2nc(C(F)(F)F)cc2C(F)(F)F)cc1	8.03%
Oc1ccc(CC2NCCc3cc(O)c(O)cc32)cc1 (stereo unspecified)	16.2%
NCCCCN(Cc1nc2ccccc2[nH]1)[C@H]1CCCc2cccnc21	-19.3% [at 25.3 µM]
C/C(=C\C1CCC(C)C2CCC3(C)OC123)C(=O)O (stereo unspecified)	-2.56%
CC1=C2C3OC(=O)C(C)C3(O)CCC2(C)CCC1 (stereo unspecified)	2.71%
O=C(N[C@H](Cc1ccccc1)C(=O)O)c1sc2cc(F)ccc2c1Cl	3.37%
CC(=O)c1ccc(O[C@@H]2O[C@H](CO[C@@H]3OC[C@@H](O)[C@H](O)[C@H]3O)[C@@H](O)[C@H](O)[C@H]2O)cc1	1.64% [at 25.3 µM]
C=C1C[C@H](O)[C@@H](O)[C@@]2(C)C1[C@@H](O)[C@H]1OC(=O)C3[C@@H](C)[C@@H](O)[C@H](O)C2[C@]31C (stereo partly specified)	8.26% [at 38.5 µM]
CCCC/C=C\CCCCCc1cc(=O)c2ccccc2n1C	-4.12% [at 38.5 µM]
Cn1cc(Nc2cnccc2C(=O)O)c2cccnc21	9.58%
C[C@H]1[C@H](C)C[C@@H](C(=O)O)C2CC[C@]3(C)C(=CC[C@@H]4[C@@]5(C)CC[C@H](O)C(C)(C)[C@@H]5CC[C@]43C)[C@@H]21 (stereo partly specified)	5.39%
C=CC(C)(O)CC/C=C(\C)C(=O)O[C@@H]1[C@@H](O)[C@H](OC(C)(C=C)CC/C=C(\C)C(=O)O)O[C@H](CO)[C@H]1OC(=O)/C(C)=C/CCC(C)(O)C=C (stereo partly specified)	-1.17% [at 25.3 µM]
CC1(C)CC[C@]2(C(=O)O[C@@H]3O[C@H](CO)[C@@H](O)[C@H](O)[C@H]3O)CC[C@]3(C)C(=CCC4[C@@]5(C)CC[C@H](O[C@@H]6O[C@H](C(=O)O)[C@@H](O)[C@H](O)[C@H]6OC6OC(CO)C(O)C(O)C6O)C(C)(C)C5CC[C@]43C)[C@@H]2C1 (stereo partly specified)	5.59% [at 11.6 µM]
COc1cccc(C)c1C(=O)O[C@@H]1C[C@H](O[C@H]2[C@H](O)C[C@H](O[C@@H]3CCC[C@H]4[C@H]3C=C[C@@H]3CCCC/C=C/[C@H]5C=C(C(=O)O)[C@@H](C)C[C@@]56OC(=O)C(=C6O)OC(=O)[C@@]34C)O[C@@H]2C)O[C@H](C)[C@H]1O	4.28% [at 11.6 µM]
CC(C)CC(=O)OC[C@@]1(O)C[C@@]23CC[C@H]4[C@@](C)(CCC[C@@]4(C)C(=O)O)[C@@H]2CC[C@@H]1C3	16.7% [at 25.3 µM]
C=C[C@H]1[C@H](O[C@@H]2O[C@H](CO)[C@@H](O)[C@H](O)[C@H]2O)OC=C(C(=O)OC)[C@H]1CC=O	6.29% [at 38.5 µM]

Structure (SMILES)	activity change, negative = cytotoxicity
C=C1C(=O)OC2CC(COC(=O)C(C)C)=C(C(C)CCCOC(C)=O)[C@@H](OC(C)=O)C12 (stereo partly specified)	3.1% [at 25.3 µM]
CC1=C2C(=O)C=C(CO[C@@H]3O[C@H](CO)[C@@H](O)[C@H](O)[C@H]3O)[C@@H]2[C@H]2OC(=O)[C@H](C)[C@@H]2[C@@H](O)C1	-4.89% [at 25.3 µM]
C=C1C(=O)O[C@@H]2CC(C)=C([C@@H](C)CCCOC(C)=O)[C@@H](O)[C@H]12	8.06% [at 38.5 µM]
CC1=COC(OC2OC(CO)C(O)C(O)C2O)C2C(CO)CC(OC(=O)/C=C/c3ccc(O)cc3)C12 (stereo unspecified)	-7.82% [at 25.3 µM]
COc1cccc(OC)c1-c1ccc(C[C@H](NC(=O)c2c(Cl)cccc2Cl)C(=O)O)cc1	0.0454%
C/C=C/C(=O)OC1/C=C/C(O)C(OC(C)=O)CCC(=O)OC1C (stereo unspecified)	1.19% [at 38.5 µM]
CC1(C)[C@H]2C[C@H](C/C=C\CCCC(=O)O)[C@@H](NC(=O)c3csc4ccc(O)cc34)[C@@H]1C2	4.65%
CC(=O)/C=C/C1C(C)CC(O[C@@H]2O[C@H](CO)[C@@H](O)[C@H](O)[C@H]2O)CC1(C)C (stereo partly specified)	-0.943% [at 38.5 µM]
COC(=O)c1ccccc1O[C@@H]1O[C@H](CO[C@@H]2OC[C@@H](O)[C@H](O)[C@H]2O)[C@@H](O)[C@H](O)[C@H]1O	4.79% [at 25.3 µM]
NC(Cc1c[nH]c2ccc(O)cc12)C(=O)O (stereo unspecified)	1.67%
CCN=C1N[C@@H]2[C@@H](O)[C@H](O)[C@@H](CO)O[C@@H]2S1	1.05%
O=C(NC1CCN(CC(F)(F)F)CC1)c1ccc(-c2cccc(F)c2)nc1	0.71%
COc1cc(/C=C/C(=O)O[C@H]2[C@@H]3C=CO[C@@H](O[C@@H]4O[C@H](CO)[C@@H](O)[C@H](O)[C@H]4O)[C@@H]3[C@@]3(CO)O[C@@H]23)ccc1O	-8.43% [at 25.3 µM]
C[C@@H]1[C@H](O)[C@@H]2OC(=O)C3=C2[C@H](CCC3)[C@@]12C[C@@H](c1ccoc1)OC2=O	-0.865% [at 38.5 µM]
CC1OC(OC2CCC3(C)C(CCC4(C)C3C=CC35OCC6(CCC(C)(C)CC63)CCC45C)C2(C)CO)C(OC2OC(CO)C(O)C(O)C2O)C(O)C1OC1OC(CO)C(O)C(O)C1O (stereo unspecified)	-0.667% [at 11.6 µM]

Reference: PubChem BioAssay (NCATS)
